Compound activity as filed in PubChem BioAssay.
Glioma ERSR ind – inducers of ER stress response in human glioma cells; Potency, µM, hits mostly activators; U87-MG GRP78 promoter luciferase reporter, 16 h; AID 602332; hit rate 0.02% among 420,000; note: series mostly up to about 76 µM; nearly all actives have a fitted effect of over 35% in size
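Stably transfected U87-MG glioma cells carrying a GRP78-based luciferase sensor; 16 h compound incubation. Luminescence end-point read 10 min after Bright-Glo addition at room temperature.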
pAkt inh – inhibitors of Akt phosphorylation; activity change, % for hits at 50 µM; hit rate 0.32% among 360,000; AID 651550; Neuro2A IGF-stimulated pAkt S473 HTRF, 20 min; stronger effect = lower value; in the data active = activity change below about -80%; inconclusive = mostly about -51% to -80%
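Single-point screen (50 µM final compound) in Neuro2A cells stimulated 20 min with 6 nM IGF at 37 deg C. After lysis, Ser473-phosphorylated Akt read by HTRF (ex 330 nm, em 615/665 nm) as the 665/615 ratio.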
GLS inh – inhibitors of human glutaminase (GLS). O94925. GLS enzymatic activity, qHTS titration. Potency, µM (top dose mostly 45.5 µM), usual class: inhibitors. hit rate 0.21% among 410,000. AID 624170
Target sequence (O94925 whole entry, looked up): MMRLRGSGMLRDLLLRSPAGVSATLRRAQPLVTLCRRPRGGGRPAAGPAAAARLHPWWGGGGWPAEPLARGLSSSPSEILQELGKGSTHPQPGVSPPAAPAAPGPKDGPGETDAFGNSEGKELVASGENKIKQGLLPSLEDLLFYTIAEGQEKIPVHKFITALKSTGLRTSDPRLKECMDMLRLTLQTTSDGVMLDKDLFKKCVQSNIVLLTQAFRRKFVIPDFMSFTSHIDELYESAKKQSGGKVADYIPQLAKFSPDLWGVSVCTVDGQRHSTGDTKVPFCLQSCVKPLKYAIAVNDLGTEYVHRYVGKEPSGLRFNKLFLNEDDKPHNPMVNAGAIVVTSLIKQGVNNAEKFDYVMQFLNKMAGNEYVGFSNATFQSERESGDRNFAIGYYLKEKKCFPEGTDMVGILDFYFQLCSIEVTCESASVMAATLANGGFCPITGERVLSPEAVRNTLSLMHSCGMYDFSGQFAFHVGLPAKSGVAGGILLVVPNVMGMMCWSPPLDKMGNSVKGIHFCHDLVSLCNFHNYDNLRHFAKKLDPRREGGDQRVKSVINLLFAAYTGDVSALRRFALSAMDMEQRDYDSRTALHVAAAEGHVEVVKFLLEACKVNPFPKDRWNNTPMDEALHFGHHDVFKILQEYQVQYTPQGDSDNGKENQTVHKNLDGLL
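Compounds were pin-transferred onto hKGA, after which L-glutamine (1 mM solution) and a detection mix of glutamate oxidase, HRP and Amplex Red were added. Initial and 30 min RT fluorescence reads were collected.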
CCT chaperon mod – cytosolic chaperonin activity modulation; purified chaperonin ATPase assay, HTRF ADP detection, 30 min; activity change, % (test concentration not listed), hits read low; hit rate 0.3% among 360,000; AID 651819; in the data active = activity change below about -30%
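TRiC at 40 or 20 nM final (batch-dependent) in 30 mM Tris pH 7.4, 100 mM KCl, 5 mM MgCl2, 1 mM DTT, with compound at single 76 uM and 10 uM ATP, 30 min at 37 deg C. ADP detected by HTRF Transcreener, 665/615 ratio.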
Mm-Cpn inhibitor – M. maripaludis TRiC chaperonin inhibition. Potency, µM (series often up to 76.9 µM), actives largely listed as inhibitors. purified Mm-Cpn ATPase, ADP Transcreener TR-FRET. hit rate 0.031% among 330,000; note: nearly all actives have a fitted effect of over 80% in size
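ATPase read-out: TR-FRET ADP immunoassay (anti-ADP Eu cryptate vs ADP-d2), ex 320 nm, em 590/665 nm; signal drops as ADP forms. Enzyme 25 nM, ATP 10 uM, 30 min at 37°C after 10 min compound preincubation.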
IDH1 R132H inh – blocks human mutant IDH1 R132H enzyme. hit rate 0.093% among 390,000. AID 602179. IDH1-R132H enzyme, NADPH consumption, diaphorase/resazurin fluorescence. Potency, µM (doses to about 76.6 µM), actives largely listed as inhibitors. O75874; note: nearly all actives have a fitted effect of over 65% in size
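IDH1-R132H (0.5 ug/mL dispensed) in pH 7.5 Tris buffer was preincubated 30 min with compound, then given a substrate mix of 0.016 mM NADPH and 2 mM alpha-KG for 80 min at room temperature; remaining NADPH was read by diaphorase/resazurin fluorescence.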
Hits are given with their value; - = inactive; ? = inconclusive; . = not tested or not shown. Shown are actives, neighbours in structure and some others; about 0.85% of the full set was active somewhere. Unless noted, calls come from the whole dose curve; as a rule, active = well fitted curve in the direction sought with a large enough effect; inconclusive = small, poorly fitted or top-dose-only effect, or another doubt; inactive = no such curve, though single readings can be large; an effect the other way counts as inactive or inconclusive.

SMILES	Glioma ERSR ind	pAkt inh	GLS inh	CCT chaperon mod	Mm-Cpn inhibitor	IDH1 R132H inh
COCc1c(C(=O)NC2CCCC2)cnn1-c1nccc(-c2cc(C)sc2C)n1	-	.	.	.	.	.
C(=N\NC1=Nc2cccc3cccc1c23)/c1cccnc1	-	-	-	-70	-	-
COc1ccc(CCC(=O)Nc2cc(Cl)ccc2N2CCN(C)CC2)cc1	-	-107%	-	-	-	-
Cc1csc(SCC(=O)Nc2ccccc2)n1	-	-	-	-	-	-
CC1(C)SC2C(NC(=O)C(c3ccccc3)S(=O)(=O)O)C(=O)N2C1C(=O)O (configuration not stated)	-	.	-	.	.	.
CC(=O)N1CCN(c2nc3cc(C)ccc3cc2CN(C(=O)c2cccc3ccccc23)C2CC2)CC1	-	.	.	.	.	.
c1cncc(OC2CCN(Cc3ccc4c(c3)CN(Cc3ccc5c(c3)OCO5)CCO4)CC2)c1	-	.	.	.	.	.
O=C(Oc1ccc(-c2nccc(-c3ccccn3)n2)cc1)c1cccc(C(F)(F)F)c1	-	-95.7%	-	-	-	-
NC(=O)c1ccc(NC(=O)CSc2nnc(-c3cccnc3)n2Cc2ccco2)cc1	-	.	?	-72.9	-	-
CO[C@H]1[C@@H](O)[C@H](N)[C@@H](O[C@H]2O[C@@H]([C@H](C)N)CC[C@H]2N)[C@H](O)[C@@H]1N(C)C(=O)CN	-	.	-	.	.	.
COc1ccc(Cc2nnc(Nc3ccc(C)cc3C)[nH]c2=O)cc1	-	-121.5%	-	-	-	-
O=C1NC[C@H](Cc2ccc(O)cc2)N(C[C@@H]2CCCN2C[C@H](Cc2ccc(O)cc2)N2C[C@H](Cc3ccccc3)N(CC3CCCCCC3)C(=O)C2=O)C1=O	.	-	-	-	.	.
CC(C)(C)CC(C)(C)N=C1Nc2ccc(Cl)cc2NC12C[C@H]1CCC(=O)N3CC[C@@H](C2)[C@@H]13 (some centres not stated)	-	.	.	.	.	.
Cc1ccc(NC(=O)CCC(=O)NNC(=O)C(C)(C)C)c(C)c1	-	-	-	-92.3	-	-
O=C(Nc1cccc(C(F)(F)F)c1)c1csc(-c2ccncc2)n1	-	-	-	-	-	-
O=C1CC(Sc2ncccn2)C(=O)N1c1ccccc1 (configuration not stated)	-	-	-	-	-	-
Cn1c(SCC(=O)Nc2ccc(N3CCOCC3)cc2)nnc1-c1ccccc1	-	-	-	-35.2	-	-
CSc1ncccc1C(=O)NCC1Cc2cc(-c3cnccn3)ccc2O1 (configuration not stated)	-	.	.	.	.	.
COc1cc(=O)n2c(c1C(=O)NC(C)c1ccco1)CCN(C(=O)c1ccc(F)cc1Cl)CC2 (configuration not stated)	-	.	.	.	.	.
COCCNc1nc(-c2cc(C)c(C)cc2C)cs1	-	-	12.6µM	-	-	-
COc1cc(/C=N/NC(=S)NCCN2CCOCC2)cc(OC)c1O	-	-	4µM	-	-	-
CC1(C)S[C@@H]2[C@H](NC(=O)C(N)c3ccccc3)C(=O)N2[C@H]1C(=O)O (some centres not stated)	-	.	.	.	.	.
COc1ccc(-n2c(NC(=O)c3ccco3)c(C#N)c3nc4ccccc4nc32)cc1	-	-	-	-60.5	-	-
CC(=O)c1c(C)[nH]c(C(=O)NC2CCCCC2)c1C	-	-	-	-	-	-
CSC1=C(C#N)C(c2ccc(C)cc2)C2=C(CCCC2=O)N1 (configuration not stated)	-	-	-	-	-	-
COc1ccc2sc(-c3ccccc3OC)c(-c3ccc(O)cc3)c2c1	-	-	-	-	-	-
O=C(NCc1nnc2n1CCN(Cc1cccc(Cl)c1)CC2)c1cccc(F)c1	-	.	.	.	.	.
COc1ccc(CCNC(=O)c2ccc(N3CCCC3=O)cc2)cc1OC	-	-	-	-31.8	-	-
CC(C)(C)c1ccc(NC(=O)c2ccccc2)c([N+](=O)[O-])c1	-	-	-	-41	-	-
